Laboratory results from PubChem BioAssay AID1457 (National Center for Advancing Translational Sciences (NCATS), 2008).
Among all 210,000 compounds or so, about 730 (0.35%) were called active. Where a call stands in place of a potency, no number is given. Roughly 1% stayed inconclusive and do not appear here. Calls follow the shape of the dose curve; as a rule, active = well fitted inhibition curve with a large enough effect; inconclusive = small, poorly fitted or top-dose-only effect; inactive = no such curve, though single readings can be large or run the other way. The full list was thinned out, with actives kept by preference.

Experiment: qHTS Assay for Identifying the Cell-Membrane Permeable IMPase Inhibitors: Potentiation with Lithium;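 also: IP1 builds up when IMPase is blocked and the TR-FRET signal falls; nearly all actives have a fitted effect of over 50% in size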
Settings: CHO-M1 cells, IP1 TR-FRET (IP-One), carbachol + lithium; series mostly up to 59.4 µM
Excerpt: NIH Chemical Genomics Center [NCGC]
NIH Molecular Libraries Probe Production centers Network [MLPCN]
Assay Submitter (PI): Wei Zheng
Lithium has been widely used for the treatment of bipolar disorder. But lithium has a narrow therapeutic index and it can cause side effects such as thirst, weight gain, tremor, polyuria and memory problems. Although the mechanism for lithium action in treatment of bipolar disorder is still not fully understood, inhibition of inositol monophosphatase (IMPase) and the subsequent depletion of the inositol pool in living cells have been implicated as the primary therapeutic benefit of lithium therapy. Therefore, a selective IMPase inhibitor with reduced side effects might be a good drug candidate to replace lithium for the treatment of bipolar disorder. Several IMPase inhibitors have been discovered previously. However, they are not suitable for therapeutic use because of their poor cell membrane penetrability or oral bioavailability; the development of new cell-permeable IMPase inhibitors is needed.
IMPase catalyzes the hydrolysis of inositol-1-phosphate (IP1) to release free inositol. Binding of an agonist to a Gq coupled GPCR results in the activation of PLC, which hydrolyzes the PIP2 to form inositol-1,4,5-trisphosphate (IP3) and diacyl glycerol (DAG). While DAG activates protein kinase C (PKC), IP3 triggers the elevation of intracellular free Ca2+. The IP3 is very rapidly inactivated by hydrolysis to IP2, IP1 and then inositol by a series of enzymes including IMPase. Free inositols are used for synthesis of PI and thus start another inositol cycle.
To identify new cell-permeable IMPase inhibitors, we developed a cell-based IMPase assay in which the cytosolic IP1 is measured by a time-resolved fluorescence resonance energy transfer (TR-FRET) assay. In this assay, an IP1 specific antibody is used to detect the labeled IP1 tracer. When the cell lysate contains the elevated IP1 due to the inhibition of IMPase, the TR-FRET between the labeled antibody and IP1 tracer is disrupted resulting in a reduction in the total signal. Since the TR-FRET is used, this cell-based assay is a homogenous assay without cell wash and medium change that is suitable for assay miniaturization and HTS. In this particular assay, a small amount of lithium is added to potentiate the response of weak activators.
NCGC Assay Protocol Summary:
A Chinese hamster ovary (CHO) cell line stably expressing the M1 receptor (CHO-M1) was obtained from ATCC and maintained in F-12 Kaighn's media (Invitrogen, Carlsbad, CA) supplemented with 10 % FBS, 100 units/ml penicillin, 100 ug/ml streptomycin and 250 ug/ml geneticin at 37C, 5% CO2 in a humidified atmosphere. Before the assay, aliquots of cells were frozen and stored at -135C. The assay was performed in 1536-well format. Data are reported for both the ratio of the two emission wavelengths, and also for the component 'donor' channel, Em2=620. […] AC50 values were determined from concentration-response data modeled with the standard Hill equation.
(1) Frozen CHO-M1 cells were thaw, washed once with fresh media and resuspended in F12K media containing 10% FBS, 100 units/ml penicillin and 100 ug/ml streptomycin. Cells were plated at 4ul/well (2000 cells) in white, tissue culture treated 1536-well plates, and then cultured at 37C, 5 % CO2 for 16 to 30 hours.
(2) Add 23 nl/well of compound in DMSO solution. The final titration for each compound was between 0.6 nM and 46 uM.
(4) Incubation at 37C, 5 % CO2 for 30 min.
(5) Add 1 ul/well of d2-conjugated IP1 (d2-IP1) and 1 ul/well of Eu+ cryptate conjugated anti-IP1 antibody (Eu+-Ab) prepared in the cell lysis buffer, both from the IP-One kit (Cisbio, MA).
(6) Incubate at room temperature for 10 minutes.
(7) Detect the assay plate (Ex = 320, Em1 =665 and Em2 620) in a ViewLux plate reader.
Potency is read from the fitted curve at half-maximal effect.

| Compound | Potency |
| --- | --- |
| O=C(O)C(=O)Cc1ccc2c(c1)OCO2 | inactive |
| CC(=O)c1c(O)c(C)c(O)c(Cc2c(O)c3c(c(C(=O)/C=C\c4ccccc4)c2O)OC(C)(C)C=C3)c1O | inactive |
| O=c1oc2ccccc2c(O)c1C(c1ccccc1O)c1c(O)c2ccccc2oc1=O | 10 µM (active) |
| CC[C@@](O)(C(=O)O)c1cc2n(c(=O)c1CO)Cc1cc3ccccc3nc1-2 | inactive |
| CCC(=O)CC(c1ccc([N+](=O)[O-])cc1)c1c(O)c2ccccc2oc1=O (stereo not given) | inactive |
| Clc1ccccc1 | inactive |
| CN(C)[C@@H]1C(=O)C(C(N)=O)=C(O)[C@@]2(O)C(=O)C3=C(O)c4c(O)cccc4[C@@](C)(O)C3CC12 (stereo not given in full) | 8.91 µM (active) |
| O=P(O)(O)C(O)c1ccc2ccccc2c1 (stereo not given) | inactive |
| CN(C)C1C(=O)C(C(N)=O)=C(O)[C@@]2(O)C(=O)C3=C(O)c4c(O)cccc4[C@@](C)(O)C3C[C@@H]12 (stereo not given in full) | 10 µM (active) |
| COc1cc(C(c2c(O)c3ccccc3oc2=O)c2c(C)n(C)n(-c3ccccc3)c2=O)ccc1O (stereo not given) | inactive |
| c1ccc(Cc2nn3c(Cn4cnc5ccccc54)nnc3s2)cc1 | inactive |
| CC[N+](C)(CC)CCC[n+]1c(-c2ccccc2)c2cc(N)ccc2c2ccc(N)cc21 | inactive |
| c1ccc(N2CC[C@@]3(CCCNC3)C2)nc1 | inactive |
| CC(C)(c1ccccc1)c1ccc(O)cc1 | inactive |
| O=C(CN1CCN(S(=O)(=O)c2ccc3ccccc3c2)CC1)NC(=O)NC1CCCCC1 | inactive |
